{
  "source": "PubChem BioAssay AID624133",
  "about": "(Broad Institute, 2012)",
  "note": "Screen size: about 1,600 compounds; about 1,300 (81%) were called active. No rule for the calls is given here. The set was probably picked from earlier hits. Only a sample is shown. Potency and affinity values are given separately.",
  "data": [
    {"assay": "control 3'UTR Renilla luciferase suppression, dose response, counter-screen for Shn3 inhibitor project, cell-based, Clone20-Shn3RL, cherry-picked (AID 624133);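 also: 0% = neutral control wells and -100% = positive control wells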", "conditions": "Clone20-Shn3RL cells, Renilla luciferase luminescence, 24 h; at 35 µM (top of the series) unless noted", "units": {"activity change, negative = inhibition": "%"}, "values": [
      {"compound": "Cc1ccc(S(=O)(=O)N2CCCCC2)cc1NS(=O)(=O)c1ccccc1F", "activity change, negative = inhibition": 200},
      {"compound": "COc1ccccc1C(=O)Nc1nc2ccccc2[nH]1", "activity change, negative = inhibition": 43.3},
      {"compound": "COc1ccc(N(C)C(=O)c2ccc3snnc3c2)cc1", "activity change, negative = inhibition": -52.1},
      {"compound": "CN(C)c1ccc(/C=C/c2nc3ccccc3s2)cc1", "activity change, negative = inhibition": 27.8},
      {"compound": "O=C1CCc2cccc(O)c2N1", "activity change, negative = inhibition": -23.2},
      {"compound": "Cc1c(CCOC(=O)CC23CC4CC(CC(C4)C2)C3)sc[n+]1CC(=O)c1ccc(Br)cc1", "activity change, negative = inhibition": -59.3},
      {"compound": "CN(C)CCN1C(=O)c2cccc3cc([N+](=O)[O-])cc(c23)C1=O", "activity change, negative = inhibition": 310},
      {"compound": "CSc1cccc(NC(=O)N2CCCC(CNS(=O)(=O)Cc3ccccc3)C2)c1", "note": "(stereo not given)", "activity change, negative = inhibition": 62.5},
      {"compound": "CCN(CC)c1ccc2c(c1)oc(=O)c1c(Cl)cc(=O)oc12", "activity change, negative = inhibition": -33.3},
      {"compound": "Cc1cccc(N2CCN(C(=S)Nc3ccc4nc(N5CCN(C)CC5)cc(C)c4c3)CC2)c1C", "activity change, negative = inhibition": 22.7},
      {"compound": "O=c1c2ccccc2c(C=Nc2ccccc2O)c(O)n1-c1nccs1", "activity change, negative = inhibition": -2.5},
      {"compound": "Cc1ccc(-c2cn3cc(C)ccc3n2)cc1", "activity change, negative = inhibition": 10},
      {"compound": "CC(C)CC(NC(=O)c1ccc(Cl)cc1)C(=O)OCC(=O)c1ccc2c(c1)NC(=O)CO2", "note": "(stereo not given)", "activity change, negative = inhibition": -16.7},
      {"compound": "CN1CCN(c2ccc(-c3ccc4ccccc4n3)cc2)CC1", "activity change, negative = inhibition": -31.9},
      {"compound": "CC(C)(C)n1nnnc1C(c1cccs1)N1CCCC2(CCCCC2)C1", "note": "(stereo not given)", "activity change, negative = inhibition": 54.2},
      {"compound": "O=C(CSc1nc(C(F)(F)F)cc(=O)[nH]1)N1CCCC1", "activity change, negative = inhibition": 231},
      {"compound": "CC(=O)N(CCc1ccccc1)c1ccc2c(c1)C1CC2CCN1C(=O)OCc1ccccc1", "note": "(stereo not given)", "activity change, negative = inhibition": -90.9},
      {"compound": "COc1ccc(NS(=O)(=O)c2cccc(NC(=O)c3ccc(S(=O)(=O)N4CCCCCC4)cc3)c2)cc1", "activity change, negative = inhibition": 11.9},
      {"compound": "COc1ccc(NS(=O)(=O)c2ccc(N3CCOCC3)c(N)c2)cc1", "activity change, negative = inhibition": -21.1},
      {"compound": "C=CCn1c(C)cc(C2=NNC(=NCC)SC2)c1C", "activity change, negative = inhibition": -16.7},
      {"compound": "NC(=O)NC(CC(=O)NCCc1ccccn1)c1ccccc1Cl", "note": "(stereo not given)", "activity change, negative = inhibition": -110},
      {"compound": "S=c1[nH]nc(COc2cccc3ccccc23)n1Cc1ccccc1", "activity change, negative = inhibition": -87.5},
      {"compound": "CC(C)(C)C(=O)Nc1ccc(NC(=O)c2ccco2)nc1", "activity change, negative = inhibition": 8.33},
      {"compound": "CCOC(=O)C1=C(C)N(CCCC(=O)O)C(=O)NC1c1ccc2ccccc2c1", "note": "(stereo not given)", "activity change, negative = inhibition": -30},
      {"compound": "Cc1ccc(C(=O)N2CCN(C)CC2)cc1S(=O)(=O)N1CCCCCC1", "activity change, negative = inhibition": 65.3},
      {"compound": "CCN(CC)C(=S)Sc1c(-c2ccccc2)c2cc(Cl)ccc2[nH]c1=O", "activity change, negative = inhibition": 16.7},
      {"compound": "CC(C)(C)C(=O)Nc1cc2nn(-c3ccccc3)nc2cc1Cl", "activity change, negative = inhibition": 52.1},
      {"compound": "COc1ccc(OC)c(NC(=O)COC(=O)c2c3c(nc4ccccc24)CCCC3)c1", "activity change, negative = inhibition": 40},
      {"compound": "COc1cc(Nc2nc(-c3ccccc3)c3cc(C)ccc3n2)cc(OC)c1OC", "activity change, negative = inhibition": 16.7},
      {"compound": "Cc1ccc(S(=O)(=O)N2CCC3(CC2)OCCN3S(=O)(=O)c2c(C)cc(C)cc2C)cc1", "activity change, negative = inhibition": -13.6},
      {"compound": "O=C(CSc1nc2[nH]ncc2c(=O)[nH]1)Nc1ccccc1C(F)(F)F", "activity change, negative = inhibition": -108},
      {"compound": "Cc1csc(=O)n1CCC(=O)N(C)Cc1c(F)cccc1Cl", "activity change, negative = inhibition": 75},
      {"compound": "CN(C)c1ncnc2c1C(c1ccccc1)C(C)(C)O2", "note": "(stereo not given)", "activity change, negative = inhibition": -22.2},
      {"compound": "O=C(OCc1ccccc1)N(CCCCN(CCCNCc1ccccc1)C(=O)OCc1ccccc1)CCCNCc1ccccc1", "activity change, negative = inhibition": 20},
      {"compound": "COc1ccc(-c2noc(CCCCC(=O)N3CCN(c4cc(C)ccc4C)CC3)n2)cc1", "activity change, negative = inhibition": -30},
      {"compound": "C=CC[C@H](CC(=O)N(CCO)Cc1ccccc1)C(=O)NC[C@H](OC(=O)[C@@H](CC=C)Cc1ccc(F)cc1)c1ccccc1", "activity change, negative = inhibition": -75},
      {"compound": "CCS(=O)(=O)c1ccc2oc(SCC(=O)N3CCCCC3)nc2c1", "activity change, negative = inhibition": 35},
      {"compound": "CSc1nc(N2CCN(Cc3ccc4c(c3)OCO4)CC2)c2ccccc2n1", "activity change, negative = inhibition": -16.7},
      {"compound": "Cc1ccc(NC(=O)c2oc3ccccc3c2COC(C)C)cc1S(=O)(=O)N1CCOCC1", "activity change, negative = inhibition": 25},
      {"compound": "Cc1ccc(CNC(=O)CSc2c3c(nc4ccc(Cl)cc24)CCCC3)o1", "activity change, negative = inhibition": 106},
      {"compound": "O=C(CSc1nc2c(c(=O)n1-c1ccc(Br)cc1)SCC2)NCc1ccco1", "activity change, negative = inhibition": 29.2},
      {"compound": "CC(C)c1c(O)c2c(n(-c3ccccc3)c1=O)CCCC2", "activity change, negative = inhibition": -21.1},
      {"compound": "O=C(Nc1cccc(S(=O)(=O)NC2=NCCC2)c1)C1CC(=O)N(c2ccc3c(c2)OCCO3)C1", "note": "(stereo not given)", "activity change, negative = inhibition": -66.7},
      {"compound": "C[C@@H]1CC=C[C@H]2[C@H]1C(=O)N(Cc1ccccc1)[C@H]2c1cccc([N+](=O)[O-])c1", "activity change, negative = inhibition": 162},
      {"compound": "COc1cc(NC(=O)c2cc3c(Cl)nc4ccccc4c3s2)cc(OC)c1OC", "activity change, negative = inhibition": 60},
      {"compound": "O=C(Nc1ccc(Cl)c(Cl)c1)c1cccc(S(=O)(=O)NCc2cccnc2)c1", "activity change, negative = inhibition": -10},
      {"compound": "Cc1ccc(NC(=O)C2CCC(C(C)(C)C)CC2)cc1S(=O)(=O)N1CCOCC1", "note": "(stereo not given)", "activity change, negative = inhibition": -100},
      {"compound": "O=C(NNc1ccccc1)C(=O)NNS(=O)(=O)c1ccc(CCCl)cc1", "activity change, negative = inhibition": 90},
      {"compound": "CCCc1nc2c(=O)n(C)c(=O)nc-2n(C)n1", "activity change, negative = inhibition": 71.8},
      {"compound": "COc1ccc(CNC(=O)C(C)n2ccc3cc(S(=O)(=O)N4CCCCCC4)ccc32)cc1", "note": "(stereo not given)", "activity change, negative = inhibition": 12.2}
    ]}
  ]
}
